Here are results for 68 molecules from PubChem BioAssay AID624412 (The Scripps Research Institute Molecular Screening Center, 2012).

The campaign covered roughly 1,400 compounds. About 1,300 (93%) were called active. The set was probably picked from earlier hits. The list is a sample of the results. Unmarked numbers belong to inactive results. No stated cut-off is given here; in the data, active means inhibition above about 7%; inactive means the rest.

In the assay the test system is methionyl-tRNA synthetase (Trypanosoma brucei brucei). Description: inhibition of trypanosome methionyl-tRNA synthetase – biochemical, luminescence, confirmation (AID 624412). The following applies: T. brucei MetRS enzyme, luminescence (ATP depletion); at 11.9 µM; hits give high values.
As to `COC(=O)CN1C(=S)N(c2ccccc2)C(=O)C1CC(=O)Nc1ccc(Cl)cc1` (stereo not drawn), the inhibition (usually the relative decrease from the control value, in per cent) was 27.5% (active).

With `O=C(CSc1nc2ccccc2[nH]1)N/N=C/C=C\c1ccccc1[N+](=O)[O-]`, the inhibition is 21.7% (active).

For the molecule `Cc1c(CN2CCC(CO)(CCOc3ccccc3)CC2)[nH]c2ccc(Cl)cc12`, the inhibition is 19% (active).

`Cn1c(CCCOc2ccc(Cl)cc2Cl)n[nH]c1=S`: the inhibition was 12.2% (active).

In the case of `Clc1ccc(-c2cc(C3CCNCC3)[nH]n2)c(Cl)c1`, the inhibition was 52.6% (active).

In the case of `CCCCN(C)Cc1c(C)[nH]c2ccc(Cl)cc2c1=O`, the inhibition was 67.1% (active).

Consider `O=C(NNc1cc(Cl)cc(Cl)c1)c1c(F)cccc1Cl`, for which the inhibition was 66.4% (active).

For `CCCCN1C[C@H](c2ccc(Br)cc2)[C@@H](CC(=O)Nc2ccc(Br)cc2)C1=O`, the inhibition is 62.2% (active).

For `CC(C)OCCCNc1ncnc2c1[nH]c1ccc(F)cc12`, the inhibition is 95.6% (active).

In the case of `O=C(O)c1ccc(NS(=O)(=O)c2ccc3c(c2)C(=O)c2cc(S(=O)(=O)Nc4ccc(C(=O)O)cc4)ccc2-3)cc1`, the inhibition was 13.4% (active).

On to `CN(C(=O)CSc1nnc(Nc2ccccc2)s1)C1CCS(=O)(=O)C1` (stereo not drawn), for which the inhibition was 12.5% (active).

Consider `Clc1ccccc1SCc1nc2ccccc2[nH]1`, for which the inhibition is 10.1% (active).

Consider `CC(C)(C)c1ccc(/C=C2\SC(=O)N=C2N)cc1`, for which the inhibition is 50.9% (active).

`O=C(NCC(O)c1nc2ccccc2[nH]1)c1ccc(Br)cc1` (stereo not drawn): the inhibition is 31.1% (active).

As for `Cc1ccc(S(=O)(=O)N(C)C)cc1NC(=O)c1ccc(-n2cncn2)c([N+](=O)[O-])c1`, the inhibition was 69.4% (active).

As for `c1ccc2cc3c(NCCN4CCOCC4)ccnc3cc2c1`, the inhibition is 50.4% (active).

On to `O=C(CSCC(=O)Nc1cccc([N+](=O)[O-])c1)Nc1ccccc1`, for which the inhibition was 17% (active).

For `NS(=O)(=O)c1ccc(CCNC(=O)Nc2ccc(Cl)cc2)cc1`, the inhibition is 37.4% (active).

For `O=C(/C(=N\O)n1cncn1)c1ccc(Br)cc1Br`, the inhibition is 18.3% (active).

With `c1ccc(CN=C2Nc3ccccc3CS2)nc1`, the inhibition is 22% (active).

As to `O=S(=O)(c1ccc(Br)cc1)N1CCC(c2nc3ccccc3[nH]2)CC1`, the inhibition was 20.5% (active).

With `CC(=N\NC(=O)c1cc(Br)ccc1O)/C(=N/O)C(=O)Nc1ccccc1`, the inhibition was 18.2% (active).

On to `Cc1ccc(O)c(CNc2nc3ccccc3[nH]2)c1`, for which the inhibition was 85.4% (active).

`CC(=O)c1ccc(NC(=O)c2ccc(-n3cncn3)c([N+](=O)[O-])c2)cc1`: the inhibition was 72% (active).

Turning to `COc1ccc(OCC(O)CNC(=O)Nc2ccc(Cl)cc2)cc1` (stereo not drawn), the inhibition is 78% (active).

`Cc1cc(C)cc(NC(=O)N(C)Cc2ccccc2)c1`: the inhibition is 3.08%.

`Fc1ccc(NC(=S)N2CCc3[nH]c4ccccc4c3C2)cc1`: the inhibition is 35.4% (active).

As to `Cc1ccc(N2C(=O)CC(NCc3ccc4c(c3)OCO4)C2=O)cc1Cl` (stereo not drawn), the inhibition is 98.5% (active).

In the case of `O=C(Nc1ccc(S(=O)(=O)Nc2ncccn2)cc1)c1cncc(Br)c1`, the inhibition is 2.54%.

With `CCN1CCCC1CNc1ncnc2c1[nH]c1ccc(F)cc12` (stereo not drawn), the inhibition is 53.7% (active).

For the molecule `S=c1[nH]nc(CSCc2ccc(Cl)cc2Cl)n1-c1ccccc1`, the inhibition was 13.2% (active).

Regarding `O=C(OCc1nc2ccccc2[nH]1)C1CCCCC1`, the inhibition was 27.3% (active).

Turning to `OC(c1cc(Cl)cc(Cl)c1)c1ncc(-c2ccccc2C(F)(F)F)[nH]1` (stereo not drawn), the inhibition was 91.3% (active).

`O=C(Nc1ccccc1)Nc1nnc(COc2ccccc2F)s1`: the inhibition is 30.4% (active).

Take `O=C(Cn1c(NCCO)nc2ccccc21)c1ccc(Cl)cc1Cl`: the inhibition was 5.98% (active).

Take `O=S(=O)(NCc1ccc(Cl)cc1Cl)c1cccs1`: the inhibition is 33.5% (active).

With `OCCNc1nc2ccccc2n1-c1ncnc2sc3c(c12)CCC3`, the inhibition is 29.7% (active).

Turning to `COc1ccc(NC(=O)C(NC(C)=O)C(=O)NCc2ccccc2Cl)cc1` (stereo not drawn), the inhibition was 17.9% (active).

As to `CCO[C@@H]1OC(C(=O)NCc2nc3ccccc3[nH]2)=C[C@H](C2CCCCC2)[C@H]1CCCO`, the inhibition was 48.9% (active).

With `CCCCCCCC[n+]1cccc(C(=O)N2c3c(nc(N)[nH]c3=O)NC(C)C2C)c1` (stereo not drawn), the inhibition is 29.2% (active).

In the case of `Cc1ccc(S(=O)(=O)c2c[nH]c3ccc(C)cc3c2=O)cc1`, the inhibition is 45.7% (active).

Consider `O=C(Cc1ccc(S(=O)(=O)N2CCOCC2)s1)Nc1ccc(Br)c(C(F)(F)F)c1`, for which the inhibition was 33.2% (active).

In the case of `COc1ccc(-c2[nH]ncc2/C=N/NC(=O)c2cc(Br)ccc2O)c(OC)c1`, the inhibition was 12.1% (active).

With `Cc1ccc(-c2cnc(C(O)c3cc(Cl)cc(Cl)c3)[nH]2)cc1` (stereo not drawn), the inhibition is 63.9% (active).

For the molecule `CCN(CC)C(=O)C(=O)c1cn(CC(=O)NCc2ccc3c(c2)OCO3)c2ccccc12`, the inhibition was 79.4% (active).

For `COc1ccc(CCn2ccc(O)c(Cc3ccc(Cl)cc3Cl)c2=O)cc1OC`, the inhibition was 11.8% (active).

As to `NC1=NC(=O)S/C1=C\c1ccc(O)cc1`, the inhibition is 40.1% (active).

`Cc1ccc(CNC(=O)CSc2nnc3c(n2)[nH]c2ccc(F)cc23)cc1`: the inhibition is 78% (active).

On to `COC(=O)/C(=C\Nc1ccccc1)NC(=O)c1ccc(Cl)cc1Cl`, for which the inhibition was 78% (active).

For `O=C(Cn1c2[n+](c3ccc(C(F)(F)F)cc31)CCCCC2)Nc1c(F)cccc1F`, the inhibition is 29.8% (active).

In the case of `O=[N+]([O-])c1ccc(N2CCN(c3ccc(O)cc3)CC2)c(Cl)c1`, the inhibition is 10.9% (active).

As for `c1ccc2cc3[nH]c(CN4CCCCC4)nc3cc2c1`, the inhibition was 18.2% (active).

On to `Cc1ccc(S(=O)(=O)c2c[nH]c3ccc(Cl)cc3c2=O)cc1`, for which the inhibition was 85.2% (active).

On to `O=C(Nc1ccc(Cl)cc1)N1CCc2[nH]c3ccccc3c2C1`, for which the inhibition was 20.4% (active).

For the molecule `O=C1CCCN1CCCNc1ncnc2c1[nH]c1ccccc12`, the inhibition is 55.3% (active).

In the case of `O=C(NCc1cccc(CNC(=O)Nc2cccc(O)c2)c1)Nc1cccc(O)c1`, the inhibition was 17.5% (active).

Regarding `Cc1ccc(NC(=O)C(C)c2cccc(C(=O)c3ccccc3)c2)cc1` (stereo not drawn), the inhibition was 85.5% (active).

`O=C(CC(=O)Nc1ccc(Cl)c(Cl)c1)N/N=C/c1ccc(O)cc1`: the inhibition was 17.2% (active).

Take `CCCCCn1nnnc1-c1nc2cc3ccccc3cc2[nH]c1=O`: the inhibition is 42.4% (active).

Consider `O=C(O)CCn1c(O)c(C=C2N=c3ccccc3=N2)sc1=S`, for which the inhibition was 42.3% (active).

In the case of `COc1ccccc1-n1c(SCC(=O)Nc2ccc(Cl)cc2)nc(O)c(Cc2ccccc2)c1=O`, the inhibition is 77.2% (active).

For the molecule `O=C(Nc1cccc([N+](=O)[O-])c1)N1CCc2ccccc2C1`, the inhibition was 25.6% (active).

In the case of `Cc1ccccc1OCC(=O)NNC(=O)c1ccc(-n2cncn2)c([N+](=O)[O-])c1`, the inhibition is 24.7% (active).

On to `O=C(NCCN1CCOCC1)c1ccccc1N1C(=O)[C@@H]2Cc3c([nH]c4ccccc34)C(c3cccc(Cl)c3)N2C1=O` (stereo partly drawn), for which the inhibition is 18.1% (active).

For `O=C(NNC(=O)c1ccc(-n2cncn2)c([N+](=O)[O-])c1)c1ccccc1`, the inhibition is 50.4% (active).

Consider `Oc1[nH]c2ccc(Br)cc2c1N=Nc1nn[nH]n1`, for which the inhibition is 14.6% (active).

Consider `CN(C(=O)CSc1nnc(-c2c[nH]c3ccccc23)o1)C1CCS(=O)(=O)C1` (stereo not drawn), for which the inhibition is 21.9% (active).

In the case of `CSc1nsc(NC(=O)Nc2ccccc2)n1`, the inhibition is 39.8% (active).
